Experimental findings from paper PMC4081100, “A DNA-binding-site landscape and regulatory network analysis for NAC transcription factors in Arabidopsis thaliana” are described below.

Holding throughout (assay): universal protein binding microarray (PBM); transcription factors of Arabidopsis thaliana; high values mean tight binding
What all share (settings): protein: recombinant; tags: GST; chain copies: 2; dsDNA, one strand shown

Assay [1] addresses T1, GST-ANAC092(1-176) (Arabidopsis thaliana, UniProt Q9FKA0 1-176).
T1 sequence: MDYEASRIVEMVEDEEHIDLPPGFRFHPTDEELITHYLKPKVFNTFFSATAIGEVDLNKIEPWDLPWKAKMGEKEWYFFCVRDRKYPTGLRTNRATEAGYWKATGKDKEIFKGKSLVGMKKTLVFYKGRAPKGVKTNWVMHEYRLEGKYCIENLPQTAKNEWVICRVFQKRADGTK
A digest of the protocol: (§1)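 GST-tagged NAC-domain, full-length or DNA-binding-domain proteins were induced in cells, with zinc acetate added for zinc-finger proteins. They were purified on glutathione–Sepharose 4B and quantified by A280 or anti-GST western blot. Each was applied at 200 to 500 nM final, in duplicate, to custom all-10-mer Agilent 4 × 180K arrays made double-stranded by primer extension, with gapped and ungapped 8-mers scored. Binding is the normalised enrichment score (E-score).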

Assay [2] addresses GST-NTL6(1-168) (Arabidopsis thaliana, UniProt Q9SCK6 1-168). The gist of the method: as §1
The target in assay [3] is T2, GST-ANAC019 NAC domain (Arabidopsis thaliana, UniProt Q9C932 14-162).
T2 sequence: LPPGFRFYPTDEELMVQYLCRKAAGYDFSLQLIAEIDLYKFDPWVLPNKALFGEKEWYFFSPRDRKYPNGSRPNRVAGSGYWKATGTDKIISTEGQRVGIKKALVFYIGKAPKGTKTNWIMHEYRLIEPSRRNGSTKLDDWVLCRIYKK
A digest of the protocol:
as §1

The target in assay [4] is T3, GST-ANAC055(1-171) (Arabidopsis thaliana, UniProt Q9LDY8 1-171).
T3 sequence: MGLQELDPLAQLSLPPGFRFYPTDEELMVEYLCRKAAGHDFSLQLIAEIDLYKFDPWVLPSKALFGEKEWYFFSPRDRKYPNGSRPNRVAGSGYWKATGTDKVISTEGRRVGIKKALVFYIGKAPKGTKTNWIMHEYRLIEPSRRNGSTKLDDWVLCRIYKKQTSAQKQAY
A digest of the protocol: as §1

In assay [5] the target is T4, GST-ATAF1 NAC domain (Arabidopsis thaliana, UniProt Q39013 7-158).
T4 sequence: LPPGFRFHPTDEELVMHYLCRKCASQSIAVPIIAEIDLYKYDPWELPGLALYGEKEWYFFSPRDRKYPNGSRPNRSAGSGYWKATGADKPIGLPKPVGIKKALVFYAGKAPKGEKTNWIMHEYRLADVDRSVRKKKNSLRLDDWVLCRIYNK
The gist of the method:
as §1

The target in assay [6] is T5, GST-ANAC092(1-285) full length (Arabidopsis thaliana, UniProt Q9FKA0 1-285).
T5 sequence: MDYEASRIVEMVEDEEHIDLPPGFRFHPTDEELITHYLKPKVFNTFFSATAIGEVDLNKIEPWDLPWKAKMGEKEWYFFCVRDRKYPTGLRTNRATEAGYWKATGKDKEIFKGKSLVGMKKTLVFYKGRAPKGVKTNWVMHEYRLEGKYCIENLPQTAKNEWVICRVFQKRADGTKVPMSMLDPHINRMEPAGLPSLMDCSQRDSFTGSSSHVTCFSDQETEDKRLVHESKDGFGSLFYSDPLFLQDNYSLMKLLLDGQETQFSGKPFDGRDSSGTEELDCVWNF
The gist of the method: as §1

For assay [7], the target named is T6, GST-NAP(1-166) (Arabidopsis thaliana, UniProt O49255 1-166).
T6 sequence: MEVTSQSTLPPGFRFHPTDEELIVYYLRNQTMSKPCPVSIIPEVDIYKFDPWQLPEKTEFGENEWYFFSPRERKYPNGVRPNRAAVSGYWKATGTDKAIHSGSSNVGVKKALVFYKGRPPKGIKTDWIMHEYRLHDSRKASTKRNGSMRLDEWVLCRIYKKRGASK
The gist of the method: as §1

For assay [8], the target named is T7, GST-NST2(1-184) (Arabidopsis thaliana, UniProt Q9M274 1-184).
T7 sequence: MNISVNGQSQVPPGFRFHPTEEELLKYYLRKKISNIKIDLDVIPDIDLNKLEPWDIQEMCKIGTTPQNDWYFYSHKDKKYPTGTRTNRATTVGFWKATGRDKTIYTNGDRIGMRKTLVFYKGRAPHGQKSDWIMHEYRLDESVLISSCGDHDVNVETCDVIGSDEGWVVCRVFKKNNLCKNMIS
A digest of the protocol:
as §1

The target in assay [9] is T8, GST-NTL8 NAC domain (Arabidopsis thaliana, UniProt Q9XIN7 14-156).
T8 sequence: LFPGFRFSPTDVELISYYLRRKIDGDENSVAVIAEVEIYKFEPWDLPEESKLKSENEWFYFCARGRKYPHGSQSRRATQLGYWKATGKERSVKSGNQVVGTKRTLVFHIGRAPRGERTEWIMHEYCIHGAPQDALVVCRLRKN
A digest of the protocol:
as §1

The target of assay [10] is T9, GST-SND1(1-203) (Arabidopsis thaliana, UniProt Q9LPI7 1-203).
T9 sequence: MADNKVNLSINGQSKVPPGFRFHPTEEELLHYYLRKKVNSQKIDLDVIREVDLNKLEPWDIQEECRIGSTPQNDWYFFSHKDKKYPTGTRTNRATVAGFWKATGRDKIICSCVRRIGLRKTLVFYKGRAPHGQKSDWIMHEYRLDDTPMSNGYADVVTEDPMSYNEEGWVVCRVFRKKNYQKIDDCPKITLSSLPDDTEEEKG
The gist of the method: as §1

Assay [11] concerns the target T10, GST-VND3 NAC domain (Arabidopsis thaliana, UniProt Q9FH59 12-162).
T10 sequence: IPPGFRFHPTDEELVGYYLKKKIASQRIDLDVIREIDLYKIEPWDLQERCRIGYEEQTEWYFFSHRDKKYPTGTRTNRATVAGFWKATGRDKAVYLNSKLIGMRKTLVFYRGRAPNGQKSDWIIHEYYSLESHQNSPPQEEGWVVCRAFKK
The gist of the method: as §1

Assay [12] concerns the target T11, GST-VND7 NAC domain (Arabidopsis thaliana, UniProt Q9C8W9 9-158).
T11 sequence: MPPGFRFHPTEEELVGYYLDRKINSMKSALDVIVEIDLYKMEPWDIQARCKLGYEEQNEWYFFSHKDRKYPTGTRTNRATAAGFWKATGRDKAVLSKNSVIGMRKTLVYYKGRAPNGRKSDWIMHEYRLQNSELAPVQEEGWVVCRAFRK
A digest of the protocol: as §1

Sequence of GST-NTL6(1-168) (Q9SCK6 1-168): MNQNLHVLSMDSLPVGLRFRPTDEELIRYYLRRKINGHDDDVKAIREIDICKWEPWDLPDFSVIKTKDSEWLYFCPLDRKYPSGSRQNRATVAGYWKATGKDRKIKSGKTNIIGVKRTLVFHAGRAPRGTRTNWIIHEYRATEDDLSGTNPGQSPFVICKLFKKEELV

Consider CGAGGAAA, for which the binding signal in assay [1] was 0.0746 E-score; in assay [2], 0.138 E-score; in assay [3], 0.0533 E-score; in [4], 0.139 E-score; in assay [5], 0.152 E-score; in assay [6], 0.131 E-score. Besides, the binding signal in assay [7] worked out at 0.0581 E-score; in assay [8] it was 0.0987 E-score; in assay [9] it was 0.442 E-score; in assay [10] it was 0.17 E-score; in assay [11], 0.155 E-score; in assay [12] it was 0.173 E-score.
As for GCGTAAAA, the binding signal in assay [1] was determined as 0.261 E-score; in [2], 0.0562 E-score; in [3] it was 0.15 E-score; in assay [4] it was 0.087 E-score; in assay [5], 0.185 E-score; in assay [6], 0.247 E-score. The binding signal in assay [7] amounted to 0.0952 E-score; in [8] it was 0.239 E-score; in assay [9], 0.107 E-score; in assay [10] it was 0.407 E-score; in assay [11], 0.197 E-score; in [12], 0.174 E-score.
With CACGTTAA, the binding signal in assay [1] came to 0.429 E-score; in [2], 0.0985 E-score; in assay [3], 0.125 E-score; in assay [4], 0.243 E-score; in assay [5] it was 0.219 E-score; in assay [6] it was 0.442 E-score. Also, the binding signal in assay [7] amounted to 0.129 E-score; in [8], 0.301 E-score; in assay [10] it was 0.377 E-score; in assay [11] it was 0.184 E-score; in assay [12] it was 0.156 E-score.
Turning to ACACGCTA, the binding signal worked out at 0.484 E-score in assay [1]; 0.0935 E-score in assay [2]; 0.16 E-score in assay [3]; 0.193 E-score in assay [4]; 0.116 E-score in assay [5]; 0.49 E-score in assay [6]. The binding signal in assay [7] stood at 0.194 E-score; in assay [8], 0.4 E-score; in assay [10], 0.438 E-score; in assay [11], 0.079 E-score; in assay [12] it was 0.104 E-score.
Consider AATGCCGT, for which the binding signal in assay [1] worked out at 0.335 E-score; in [2] it was 0.0523 E-score; in assay [3], 0.428 E-score; in assay [4], 0.391 E-score; in [5] it was 0.342 E-score; in assay [6], 0.365 E-score. Moreover, the binding signal in [7] was found to be 0.366 E-score; in assay [8], 0.114 E-score; in assay [10], 0.0974 E-score; in assay [11], 0.407 E-score; in assay [12], 0.4 E-score.
Turning to TAAGCAAA, the binding signal in assay [1] worked out at 0.201 E-score; in assay [2], 0.431 E-score; in assay [3], 0.113 E-score; in [4] it was 0.208 E-score; in assay [5] it was 0.202 E-score; in assay [6], 0.308 E-score. Besides, the binding signal was determined as 0.103 E-score in assay [7]; 0.291 E-score in assay [8]; 0.241 E-score in [9]; 0.409 E-score in assay [10]; 0.248 E-score in assay [11]; 0.252 E-score in [12].
As for AAGGAAAT, the binding signal in assay [1] stood at 0.191 E-score; in assay [2], 0.384 E-score; in assay [3] it was 0.147 E-score; in assay [4], 0.0899 E-score; in assay [5], 0.122 E-score; in assay [6], 0.163 E-score. For the same sequence, the binding signal came to 0.06 E-score in assay [7]; 0.15 E-score in assay [8]; 0.466 E-score in [9]; 0.258 E-score in assay [10]; 0.144 E-score in [11]; 0.0723 E-score in assay [12].
On to GCACGAAA, for which the binding signal in assay [1] was 0.401 E-score; in assay [2], 0.0615 E-score; in assay [3], 0.253 E-score; in assay [4], 0.197 E-score; in assay [5] it was 0.165 E-score; in [6] it was 0.441 E-score. For the same sequence, the binding signal came out at 0.245 E-score in assay [7]; 0.0864 E-score in assay [8]; 0.0576 E-score in [9]; 0.211 E-score in assay [10]; 0.173 E-score in assay [11]; 0.145 E-score in assay [12].
For GCGTAATA, the binding signal turned out to be 0.318 E-score in assay [1]; 0.0582 E-score in assay [2]; 0.0565 E-score in assay [3]; 0.189 E-score in [4]; 0.0519 E-score in assay [5]; 0.324 E-score in assay [6]. Also, the binding signal in [7] came to 0.109 E-score; in assay [8], 0.306 E-score; in assay [10] it was 0.422 E-score; in [11], 0.203 E-score; in assay [12], 0.246 E-score.
As for ACGTATCT, the binding signal stood at 0.189 E-score in assay [1]; 0.0824 E-score in assay [2]; 0.425 E-score in [3]; 0.38 E-score in [4]; 0.334 E-score in [5]; 0.306 E-score in [6]. Moreover, the binding signal in assay [7] stood at 0.393 E-score; in assay [8] it was 0.189 E-score; in assay [10], 0.14 E-score; in [11], 0.393 E-score; in [12], 0.313 E-score.
Take GGAAGCAA: the binding signal in assay [1] is 0.318 E-score; in assay [2], 0.36 E-score; in assay [3], 0.117 E-score; in assay [4], 0.136 E-score; in assay [5], 0.137 E-score; in [6] it was 0.405 E-score. Moreover, the binding signal in [7] was 0.0755 E-score; in [8], 0.242 E-score; in assay [9], 0.269 E-score; in assay [10], 0.385 E-score; in assay [11], 0.118 E-score; in assay [12], 0.0735 E-score.
Take AAGCGTAA: the binding signal in assay [1] amounted to 0.214 E-score; in [2], 0.0576 E-score; in assay [3], 0.168 E-score; in [4] it was 0.0793 E-score; in assay [5] it was 0.175 E-score; in assay [6], 0.3 E-score. Further, the binding signal in assay [7] came to 0.119 E-score; in assay [8] it was 0.212 E-score; in assay [10], 0.426 E-score; in [11] it was 0.13 E-score; in assay [12], 0.115 E-score.
As to GTACGAAA, the binding signal in assay [1] was 0.38 E-score; in assay [2], 0.184 E-score; in assay [3], 0.267 E-score; in [4] it was 0.274 E-score; in [5] it was 0.24 E-score; in [6], 0.413 E-score. The binding signal is 0.247 E-score in assay [7]; 0.285 E-score in assay [8]; 0.116 E-score in assay [9]; 0.277 E-score in assay [10]; 0.294 E-score in [11]; 0.196 E-score in assay [12].
